Experimental data: PubChem BioAssay (NCATS)
Records with an inconclusive call do not appear. Entries that show only a call come without a potency. The source made the active and inactive calls. Calls follow the shape of the dose curve; as a rule, active = well fitted inhibition curve with a large enough effect; inconclusive = small, poorly fitted or top-dose-only effect; inactive = no such curve, though single readings can be large or run the other way.
Potency is read from the fitted curve at half-maximal effect.

These compounds were tested against Cytochrome P450 3A7 (Homo sapiens) (UniProt P24462) (assay: Cytochrome P450 family 3 subfamily A member 7 (CYP3A7) small molecule antagonists: luciferase biochemical qHTS assay (AID 1963596; also: nearly all actives have a fitted effect of over 40% in size)). Conditions: P450-Glo CYP3A7 enzyme luminescence, 1 h; series mostly up to 57.4 µM.
Cytochrome P450 3A7 (Homo sapiens), sequence (P24462 whole entry, looked up): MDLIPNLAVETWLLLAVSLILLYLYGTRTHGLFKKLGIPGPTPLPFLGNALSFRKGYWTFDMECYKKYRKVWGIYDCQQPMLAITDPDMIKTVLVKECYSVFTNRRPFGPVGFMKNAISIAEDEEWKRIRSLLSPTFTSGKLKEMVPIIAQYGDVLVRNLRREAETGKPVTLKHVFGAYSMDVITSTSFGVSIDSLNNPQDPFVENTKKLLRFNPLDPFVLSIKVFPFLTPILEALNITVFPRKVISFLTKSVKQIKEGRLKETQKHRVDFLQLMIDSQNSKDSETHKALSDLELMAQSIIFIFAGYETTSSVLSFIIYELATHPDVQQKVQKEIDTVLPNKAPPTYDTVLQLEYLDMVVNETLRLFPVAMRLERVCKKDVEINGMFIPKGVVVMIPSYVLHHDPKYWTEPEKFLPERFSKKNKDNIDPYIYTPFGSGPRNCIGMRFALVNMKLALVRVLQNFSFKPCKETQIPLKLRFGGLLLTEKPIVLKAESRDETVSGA
Summary of the method: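 Luminescence read-out (relative luminescence units) after 20 min with detection reagent, which stops the reaction. Enzyme, proluciferin substrate and compound preincubated 10 min, RT; NADPH regeneration system then started 1 h reaction. Ketoconazole as positive control.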
In the case of `O=C(CCCCl)c1ccc(F)cc1`, the Potency is reported as “inactive”. `COc1ccccc1N1CCNCC1` was tested, and the Potency was “inactive”. `CC(C)(C)NCC(O)c1cc(Cl)c(N)c(Cl)c1` (centres undefined) was tested, and the Potency was “inactive”. In the case of `O=C1c2ccccc2C(=O)c2ccccc21`, the Potency is reported as “inactive”. For `CC1OC(C)OC(C)O1` (centres undefined), the Potency was “inactive”. With `CCNc1nc(Cl)nc(NCC)n1` the Potency was “inactive”. With `c1ccc2c(c1)sc1ccccc12` the Potency was “inactive”. With `CN[C@@H](C)[C@H](O)c1ccccc1` the Potency was “inactive”. `C[C@@H](C1CC[C@@]2(O)C3=CC(=O)[C@@H]4C[C@@H](O)[C@@H](O)C[C@]4(C)[C@H]3CC[C@]12C)[C@H](O)CCC(C)(C)O` (some centres undefined) was tested, and the Potency was “inactive”. With `CCN(Cc1ccc(Cl)nc1)/C(=C/[N+](=O)[O-])NC` the Potency was “inactive”. `CN(C)[C@@H]1C(=O)C(C(N)=O)=C(O)[C@@]2(O)C(=O)C3=C(O)c4c(O)cccc4[C@@](C)(O)[C@H]3[C@H](O)[C@@H]12` was tested, and the Potency was “inactive”. In the case of `CC[N+](CC)(CC)CC`, the Potency is reported as “inactive”. With `CC(C)(C)NCC(O)c1ccccc1Cl` (centres undefined) the Potency was “inactive”. For `NP(N)(=O)NC(=O)c1ccc(F)cc1`, the Potency was “inactive”. With `CCOC(=O)NC(C)(C)Cc1ccc(Cl)cc1` the Potency was “inactive”. In the case of `COP(=S)(OC)Oc1cc(Cl)c(Cl)cc1Cl`, the Potency is reported as 13.8 µM (active). For `NCC(CC(=O)O)c1ccc(Cl)cc1` (centres undefined), the activity change, negative = inhibition was -9.7% [at 0.91 µM] (inactive). For `CCCN(CCC)c1c([N+](=O)[O-])cc(S(N)(=O)=O)cc1[N+](=O)[O-]`, the Potency was 1.12 µM (active). For `CCC1(C2=NCCN2)Cc2ccccc2O1` (centres undefined), the Potency was “inactive”. For `CCc1ccc(C2CCNCC2)cc1`, the Potency was “inactive”. `CC(Cc1ccc(O)cc1)NCC(O)c1cc(O)cc(O)c1` (centres undefined) was tested, and the Potency was “inactive”. `C1CN2CCC1CC2` was tested, and the Potency was “inactive”. In the case of `OC(O)C(Cl)(Cl)Cl`, the Potency is reported as “inactive”. `O=[N+]([O-])/N=C1\NCCN1Cc1ccc(Cl)nc1` was tested, and the Potency was “inactive”. In the case of `CC1NCCOC1c1ccccc1` (centres undefined), the Potency is reported as “inactive”. For `COC(=O)[C@@H](N)CCCN/C(N)=N/[N+](=O)[O-]`, the Potency was “inactive”. In the case of `COC(=O)C(Cl)C(=O)OC`, the Potency is reported as “inactive”. In the case of `CC(C)NC(C)C`, the Potency is reported as “inactive”. With `C[N+](C)(C)CCOC(=O)C(O)(c1ccccc1)c1ccccc1` the Potency was “inactive”. In the case of `O=C(O)COc1ccccc1`, the Potency is reported as “inactive”. In the case of `CN(C)CCc1ccc(O)cc1`, the Potency is reported as “inactive”. For `NN=C(N)N`, the Potency was “inactive”. In the case of `CN1C(=O)CN=C(c2ccccc2)c2cc([N+](=O)[O-])ccc21`, the Potency is reported as “inactive”. In the case of `CC(C)(C)NCC(O)c1cc(Cl)c(N)c(C(F)(F)F)c1` (centres undefined), the Potency is reported as “inactive”. `CCOC(=O)NC(O)C(Cl)(Cl)Cl` (centres undefined) was tested, and the Potency was “inactive”. In the case of `O=c1[nH]oc2c1CCNC2`, the Potency is reported as “inactive”. In the case of `CC(O)CN1CCN(CC(=O)[O-])CCN(CC(=O)[O-])CCN(CC(=O)[O-])CC1.[Gd+3]` (centres undefined), the Potency is reported as “inactive”. For `CC(C)(N)Cc1ccc(Cl)cc1`, the Potency was “inactive”. With `ClCCN1CCCC1` the Potency was “inactive”.
